In the supplement of paper PMC10849652:
Targets with a hit are over-represented here; the source holds about 7,900 in all. About 0.6% of all pairs of compound and target were hits.

Legend:
Experiment in all cases: log2 fold change, soluble protein after heating vs DMSO (PISA); higher = thermal stabilisation; K562 cells, 10 uM, 30 min; active = over 0.2 and 3.5 SD of the protein, either way, in both replicates (recomputed)
saracatinib = compound: CN1CCN(CCOc2cc(OC3CCOCC3)c3c(Nc4c(Cl)ccc5c4OCO5)ncnc3c2)CC1 [saracatinib]
How it was run: (§1)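 For each measurement, 10 μM compound was applied for 30 min to K562 cells at 2×10^6 cells/mL. Aliquots were heated for 3 min across 48°C-58°C, pooled, and extracted in PBS with 0.5% NP-40 at 4°C; the supernatant after 21,000xg for 90 min was soluble protein. This was quantified by TMTpro 16plex LC-MS/MS with channel sums equalised, and thermal stability was reported relative to control samples from duplicates, on a log2 fold-change scale.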

sotrastaurin = compound: CN1CCN(c2nc(C3=C(c4c[nH]c5ccccc45)C(=O)NC3=O)c3ccccc3n2)CC1 [sotrastaurin]
How it was run: as §1

alvocidib = compound: CN1CC[C@H](c2c(O)cc(O)c3c(=O)cc(-c4ccccc4Cl)oc23)[C@H](O)C1 [alvocidib]
How it was run: as §1

Tubastatin A = compound: CN1CCc2c(c3ccccc3n2Cc2ccc(C(=O)NO)cc2)C1 [Tubastatin A]
How it was run: as §1

[1] = compound: CNC(=O)C1=CC=CC=C1NC2=NC(=NC=C2Cl)NC3=C(C=C(C=C3)N4CCOCC4)OC
How it was run: as §1

defactinib = compound: CNC(=O)c1ccc(Nc2ncc(C(F)(F)F)c(NCc3nccnc3N(C)S(C)(=O)=O)n2)cc1 [defactinib]
How it was run: as §1

rucaparib = compound: CNCc1ccc(-c2[nH]c3cc(F)cc4c3c2CCNC4=O)cc1 [rucaparib]
How it was run: as §1

[2] = compound: CNc1nc(-c2ccc3c(N)n[nH]c3c2)cc(N2C[C@@H](C(=O)NC3CCCCC3)CC[C@H]2C)n1
How it was run: as §1

encorafenib = compound: COC(=O)N[C@@H](C)CNc1nccc(-c2cn(C(C)C)nc2-c2cc(Cl)cc(NS(C)(=O)=O)c2F)n1 [encorafenib]
How it was run: as §1

[3] = compound: COC(=O)[C@H](CCSC)NC(=O)C1=C(C=C(C=C1)NC[C@H](CS)N)C2=CC=CC=C2
How it was run: as §1

Measured: log2 fold change

AGPAT5 (UniProt Q9NUQ2)
inactive: saracatinib 0.016 | sotrastaurin 0.08 | alvocidib -0.085 | Tubastatin A -0.075 | [1] -0.021 | defactinib 0.011 | rucaparib 0.012 | [2] 0.083 | encorafenib -0.011 | [3] -0.019

ABCA3 (UniProt Q99758)
inactive: saracatinib 0.009 | sotrastaurin 0.121 | alvocidib 0.047 | Tubastatin A -0.05 | [1] 0.065 | defactinib 0.108 | rucaparib 0.11 | [2] 0.011 | encorafenib 0.192 | [3] -0.039

APOH (UniProt P02749)
inactive: saracatinib 0.097 | sotrastaurin 0.317 | alvocidib 0.371 | Tubastatin A -0.128 | [1] -0.032 | defactinib -0.042 | rucaparib -0.13 | [2] -0.391 | encorafenib 0.041 | [3] -0.021

ATP2A3 isoform 2 (UniProt Q93084)
inactive: saracatinib 0.058 | sotrastaurin -0.007 | alvocidib -0.021 | Tubastatin A -0.022 | [1] -0.026 | defactinib -0.021 | rucaparib -0.04 | [2] 0.033 | encorafenib 0.027 | [3] 0.002

ADRM1 (UniProt Q16186)
inactive: saracatinib -0.086 | sotrastaurin -0.091 | alvocidib 0.042 | Tubastatin A 0.18 | [1] -0.067 | defactinib 0.087 | rucaparib -0.022 | [2] 0.111 | encorafenib 0.108 | [3] 0.017

AGO1 (UniProt Q9UL18)
inactive: saracatinib -0.066 | sotrastaurin -0.307 | alvocidib 0.141 | Tubastatin A -0.164 | [1] -0.039 | defactinib -0.03 | rucaparib 0.16 | [2] -0.085 | encorafenib 0.086 | [3] -0.036

ATP6V1C1 (UniProt P21283)
inactive: saracatinib -0.193 | sotrastaurin -0.07 | alvocidib 0.026 | Tubastatin A 0.059 | [1] -0.034 | defactinib -0.011 | rucaparib 0.137 | [2] 0.004 | encorafenib 0.083 | [3] -0.013

AKT1 (UniProt P31749)
inactive: saracatinib -0.163 | sotrastaurin -0.25 | alvocidib -0.043 | Tubastatin A 0.111 | [1] 0.317 | defactinib -0.062 | rucaparib 0.038 | [2] -0.24 | encorafenib -0.003 | [3] -0.025

ACO2 (UniProt Q99798)
inactive: saracatinib 0.005 | sotrastaurin -0.017 | alvocidib -0.107 | Tubastatin A -0.021 | [1] 0.016 | defactinib -0.083 | rucaparib -0.034 | [2] 0.021 | encorafenib 0.027 | [3] -0.037

BTAF1 (UniProt O14981)
inactive: saracatinib 0.087 | sotrastaurin 0.001 | alvocidib -0.022 | Tubastatin A -0.041 | [1] -0.027 | defactinib -0.074 | rucaparib -0.089 | [2] -0.012 | encorafenib 0.026 | [3] 0.007

ACADVL isoform 3 (UniProt P49748)
inactive: saracatinib 0.027 | sotrastaurin 0.056 | alvocidib -0.031 | Tubastatin A -0.028 | [1] -0.022 | defactinib -0.011 | rucaparib -0.007 | [2] 0.008 | encorafenib -0.021 | [3] -0.001

BCAP29 isoform 2 (UniProt Q9UHQ4)
inactive: saracatinib 0.052 | sotrastaurin 0.104 | alvocidib 0.041 | Tubastatin A -0.052 | [1] 0.002 | defactinib 0.033 | rucaparib -0.043 | [2] -0.016 | encorafenib -0.026 | [3] 0.018

ATP13A2 (UniProt Q9NQ11)
inactive: saracatinib 0.061 | sotrastaurin 0.036 | alvocidib 0.023 | Tubastatin A 0.026 | [1] 0.015 | defactinib -0.116 | rucaparib 0 | [2] 0.039 | encorafenib -0.027 | [3] 0.026

AGPS (UniProt O00116)
inactive: saracatinib -0.01 | sotrastaurin 0.018 | alvocidib -0.058 | Tubastatin A -0.011 | [1] 0.032 | defactinib -0.039 | rucaparib -0.017 | [2] 0.047 | encorafenib 0.009 | [3] -0.042

BUB1B isoform 3 (UniProt O60566)
inactive: saracatinib -0.071 | sotrastaurin -0.113 | alvocidib -0.074 | Tubastatin A 0.031 | [1] 0.042 | defactinib -0.076 | rucaparib 0.006 | [2] -0.031 | encorafenib 0.097 | [3] -0.029

ARFRP1 (UniProt Q13795)
Chain of UniProt Q13795 (Q13795 whole entry, looked up): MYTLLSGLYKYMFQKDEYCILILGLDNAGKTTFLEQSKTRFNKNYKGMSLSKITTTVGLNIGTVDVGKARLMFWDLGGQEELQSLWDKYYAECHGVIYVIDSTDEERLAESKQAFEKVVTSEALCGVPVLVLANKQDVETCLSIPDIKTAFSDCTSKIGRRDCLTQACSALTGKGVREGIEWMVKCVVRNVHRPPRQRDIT
inactive: saracatinib 0.108 | sotrastaurin -0.035 | alvocidib -0.008 | Tubastatin A -0.059 | [1] 0.037 | defactinib 0.01 | rucaparib 0.033 | [2] 0.031 | encorafenib -0.027 | [3] -0.137

BZW1 isoform 3 (UniProt Q7L1Q6)
inactive: saracatinib -0.083 | sotrastaurin -0.207 | alvocidib -0.098 | Tubastatin A 0.047 | [1] -0.054 | defactinib -0.141 | rucaparib 0.128 | [2] 0.027 | encorafenib 0.158 | [3] -0.1

ATG4B isoform 2 (UniProt Q9Y4P1)
Chain of UniProt Q9Y4P1 (Q9Y4P1 whole entry, looked up): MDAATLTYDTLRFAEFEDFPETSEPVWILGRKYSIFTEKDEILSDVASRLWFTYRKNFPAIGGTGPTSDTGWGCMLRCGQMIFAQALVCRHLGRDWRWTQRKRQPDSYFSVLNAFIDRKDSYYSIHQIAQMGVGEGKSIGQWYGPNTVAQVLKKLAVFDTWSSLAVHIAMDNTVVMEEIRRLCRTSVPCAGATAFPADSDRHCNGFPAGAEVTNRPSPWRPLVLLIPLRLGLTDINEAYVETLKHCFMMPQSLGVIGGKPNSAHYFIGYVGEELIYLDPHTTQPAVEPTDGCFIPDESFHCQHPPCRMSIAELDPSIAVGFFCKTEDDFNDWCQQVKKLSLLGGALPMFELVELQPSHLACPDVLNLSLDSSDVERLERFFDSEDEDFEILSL
inactive: saracatinib -0.186 | sotrastaurin -0.297 | alvocidib -0.19 | Tubastatin A 0.02 | [1] 0.027 | defactinib -0.263 | rucaparib -0.02 | [2] 0.004 | encorafenib -0.003 | [3] -0.04

ACSF3 (UniProt Q4G176)
inactive: saracatinib 0.079 | sotrastaurin 0.002 | alvocidib 0.026 | Tubastatin A -0.067 | [1] 0.099 | defactinib -0.058 | rucaparib -0.051 | [2] -0.016 | encorafenib 0.146 | [3] -0.019

ACAD9 (UniProt Q9H845)
inactive: saracatinib 0.008 | sotrastaurin 0.004 | alvocidib -0.012 | Tubastatin A -0.041 | [1] -0.001 | defactinib -0.026 | rucaparib -0.038 | [2] -0.025 | encorafenib -0.004 | [3] -0.015

ACSL4 (UniProt O60488)
inactive: saracatinib -0.128 | sotrastaurin -0.086 | alvocidib 0.033 | Tubastatin A 0.071 | [1] 0.05 | defactinib -0.041 | rucaparib 0.069 | [2] 0.043 | encorafenib 0.094 | [3] -0.024

ATRN (UniProt O75882)
Chain of UniProt O75882 (O75882 whole entry, looked up): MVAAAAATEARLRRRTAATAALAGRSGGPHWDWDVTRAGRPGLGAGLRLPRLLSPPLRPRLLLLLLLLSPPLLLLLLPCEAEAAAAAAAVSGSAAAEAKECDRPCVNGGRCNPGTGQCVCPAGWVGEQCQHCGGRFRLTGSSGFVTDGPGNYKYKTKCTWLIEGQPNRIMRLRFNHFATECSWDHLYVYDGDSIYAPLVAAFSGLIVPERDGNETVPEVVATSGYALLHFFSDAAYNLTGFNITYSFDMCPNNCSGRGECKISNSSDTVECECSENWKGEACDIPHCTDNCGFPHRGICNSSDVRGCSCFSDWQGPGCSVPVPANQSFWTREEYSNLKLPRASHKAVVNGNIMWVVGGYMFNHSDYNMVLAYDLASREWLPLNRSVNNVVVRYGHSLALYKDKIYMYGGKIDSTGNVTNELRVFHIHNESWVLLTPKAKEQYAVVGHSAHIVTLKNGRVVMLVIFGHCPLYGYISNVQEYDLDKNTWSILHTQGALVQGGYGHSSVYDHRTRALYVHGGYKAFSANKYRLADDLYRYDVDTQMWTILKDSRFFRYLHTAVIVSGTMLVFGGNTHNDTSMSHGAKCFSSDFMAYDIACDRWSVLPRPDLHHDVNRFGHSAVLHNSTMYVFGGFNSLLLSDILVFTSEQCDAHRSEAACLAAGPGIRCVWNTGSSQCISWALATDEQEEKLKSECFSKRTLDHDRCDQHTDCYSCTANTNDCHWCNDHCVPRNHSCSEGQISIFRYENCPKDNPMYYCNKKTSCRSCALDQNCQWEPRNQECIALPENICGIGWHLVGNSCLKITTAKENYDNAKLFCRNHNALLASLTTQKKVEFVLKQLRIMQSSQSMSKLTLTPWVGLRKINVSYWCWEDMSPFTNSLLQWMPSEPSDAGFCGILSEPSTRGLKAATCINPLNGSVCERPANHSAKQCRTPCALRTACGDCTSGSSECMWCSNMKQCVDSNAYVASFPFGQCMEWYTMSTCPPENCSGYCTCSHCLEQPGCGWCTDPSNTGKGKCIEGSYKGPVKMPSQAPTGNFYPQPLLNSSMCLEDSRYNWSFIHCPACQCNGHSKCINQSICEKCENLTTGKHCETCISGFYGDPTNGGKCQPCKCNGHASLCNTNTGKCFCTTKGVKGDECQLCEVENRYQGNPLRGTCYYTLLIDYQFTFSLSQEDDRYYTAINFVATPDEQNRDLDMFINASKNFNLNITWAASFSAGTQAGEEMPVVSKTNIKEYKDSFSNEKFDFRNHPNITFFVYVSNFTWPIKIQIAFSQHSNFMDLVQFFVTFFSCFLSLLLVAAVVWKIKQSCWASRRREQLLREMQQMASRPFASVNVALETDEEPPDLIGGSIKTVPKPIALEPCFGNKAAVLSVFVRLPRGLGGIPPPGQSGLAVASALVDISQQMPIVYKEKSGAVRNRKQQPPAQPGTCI
inactive: saracatinib 0.05 | sotrastaurin -0.047 | alvocidib -0.024 | Tubastatin A 0.012 | [1] -0.017 | defactinib -0.065 | rucaparib 0.022 | [2] 0.12 | encorafenib -0.05 | [3] 0.045

BRD8 (UniProt Q9H0E9)
inactive: saracatinib 0.004 | sotrastaurin -0.001 | alvocidib 0.004 | Tubastatin A -0.097 | [1] -0.017 | defactinib -0.047 | rucaparib -0.012 | [2] -0.08 | encorafenib -0.027 | [3] -0.009

ASH2L (UniProt Q9UBL3)
Chain of UniProt Q9UBL3 (Q9UBL3 whole entry, looked up): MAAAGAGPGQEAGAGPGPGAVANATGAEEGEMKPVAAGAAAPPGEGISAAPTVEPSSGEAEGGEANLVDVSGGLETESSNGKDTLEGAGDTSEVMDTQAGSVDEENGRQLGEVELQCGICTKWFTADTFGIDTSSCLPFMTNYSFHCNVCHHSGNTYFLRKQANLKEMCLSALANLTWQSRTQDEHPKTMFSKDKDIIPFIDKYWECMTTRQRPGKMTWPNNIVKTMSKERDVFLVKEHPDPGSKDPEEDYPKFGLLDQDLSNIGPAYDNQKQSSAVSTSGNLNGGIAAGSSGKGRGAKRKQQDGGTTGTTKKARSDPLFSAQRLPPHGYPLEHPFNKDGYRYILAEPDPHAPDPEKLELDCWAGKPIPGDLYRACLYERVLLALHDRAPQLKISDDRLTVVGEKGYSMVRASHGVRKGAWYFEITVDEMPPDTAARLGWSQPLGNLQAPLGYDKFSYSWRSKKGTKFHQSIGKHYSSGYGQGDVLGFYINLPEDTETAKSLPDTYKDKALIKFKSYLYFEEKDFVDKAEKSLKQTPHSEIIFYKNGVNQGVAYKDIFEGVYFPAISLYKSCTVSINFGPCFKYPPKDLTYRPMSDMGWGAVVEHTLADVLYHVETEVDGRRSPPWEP
inactive: saracatinib 0.023 | sotrastaurin -0.025 | alvocidib -0.035 | Tubastatin A 0.052 | [1] 0.023 | defactinib -0.12 | rucaparib 0.012 | [2] -0.036 | encorafenib 0.037 | [3] -0.009

ABHD16A (UniProt O95870)
inactive: saracatinib 0.01 | sotrastaurin 0.214 | alvocidib -0.033 | Tubastatin A 0.004 | [1] 0.031 | defactinib -0.065 | rucaparib -0.017 | [2] 0.162 | encorafenib -0.05 | [3] 0.031

B4GALT1 (UniProt P15291)
Chain of UniProt P15291 (P15291 whole entry, looked up): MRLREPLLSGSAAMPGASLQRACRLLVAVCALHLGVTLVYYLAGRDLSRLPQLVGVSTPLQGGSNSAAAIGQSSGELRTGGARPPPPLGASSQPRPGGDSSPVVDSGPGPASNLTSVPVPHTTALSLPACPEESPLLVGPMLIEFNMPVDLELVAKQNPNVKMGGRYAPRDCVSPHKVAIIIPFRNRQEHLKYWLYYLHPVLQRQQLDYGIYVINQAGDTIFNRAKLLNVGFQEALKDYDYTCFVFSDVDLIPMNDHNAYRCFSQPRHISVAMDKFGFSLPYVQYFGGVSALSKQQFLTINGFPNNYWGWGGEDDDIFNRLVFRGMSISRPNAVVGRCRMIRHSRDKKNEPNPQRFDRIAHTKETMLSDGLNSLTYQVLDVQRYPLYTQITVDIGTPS
inactive: saracatinib -0.017 | sotrastaurin -0.07 | alvocidib -0.117 | Tubastatin A 0.063 | [1] 0.023 | defactinib 0.066 | rucaparib 0.013 | [2] -0.041 | encorafenib 0.032 | [3] -0.084

ANP32E (UniProt Q9BTT0)
Chain of UniProt Q9BTT0 (Q9BTT0 whole entry, looked up): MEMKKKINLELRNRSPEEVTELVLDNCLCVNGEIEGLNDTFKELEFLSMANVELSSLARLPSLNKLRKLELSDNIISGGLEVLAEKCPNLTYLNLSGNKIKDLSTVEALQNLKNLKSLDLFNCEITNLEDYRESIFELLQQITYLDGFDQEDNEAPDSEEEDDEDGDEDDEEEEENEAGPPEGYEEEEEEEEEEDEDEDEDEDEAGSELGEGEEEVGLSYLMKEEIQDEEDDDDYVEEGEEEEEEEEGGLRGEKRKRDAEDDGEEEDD
inactive: saracatinib 0.006 | sotrastaurin -0.105 | alvocidib -0.109 | Tubastatin A 0.052 | [1] 0.041 | defactinib -0.239 | rucaparib -0.108 | [2] -0.06 | encorafenib 0.159 | [3] -0.022

BCLAF1 (UniProt Q9NYF8)
Chain of UniProt Q9NYF8 (Q9NYF8 whole entry, looked up): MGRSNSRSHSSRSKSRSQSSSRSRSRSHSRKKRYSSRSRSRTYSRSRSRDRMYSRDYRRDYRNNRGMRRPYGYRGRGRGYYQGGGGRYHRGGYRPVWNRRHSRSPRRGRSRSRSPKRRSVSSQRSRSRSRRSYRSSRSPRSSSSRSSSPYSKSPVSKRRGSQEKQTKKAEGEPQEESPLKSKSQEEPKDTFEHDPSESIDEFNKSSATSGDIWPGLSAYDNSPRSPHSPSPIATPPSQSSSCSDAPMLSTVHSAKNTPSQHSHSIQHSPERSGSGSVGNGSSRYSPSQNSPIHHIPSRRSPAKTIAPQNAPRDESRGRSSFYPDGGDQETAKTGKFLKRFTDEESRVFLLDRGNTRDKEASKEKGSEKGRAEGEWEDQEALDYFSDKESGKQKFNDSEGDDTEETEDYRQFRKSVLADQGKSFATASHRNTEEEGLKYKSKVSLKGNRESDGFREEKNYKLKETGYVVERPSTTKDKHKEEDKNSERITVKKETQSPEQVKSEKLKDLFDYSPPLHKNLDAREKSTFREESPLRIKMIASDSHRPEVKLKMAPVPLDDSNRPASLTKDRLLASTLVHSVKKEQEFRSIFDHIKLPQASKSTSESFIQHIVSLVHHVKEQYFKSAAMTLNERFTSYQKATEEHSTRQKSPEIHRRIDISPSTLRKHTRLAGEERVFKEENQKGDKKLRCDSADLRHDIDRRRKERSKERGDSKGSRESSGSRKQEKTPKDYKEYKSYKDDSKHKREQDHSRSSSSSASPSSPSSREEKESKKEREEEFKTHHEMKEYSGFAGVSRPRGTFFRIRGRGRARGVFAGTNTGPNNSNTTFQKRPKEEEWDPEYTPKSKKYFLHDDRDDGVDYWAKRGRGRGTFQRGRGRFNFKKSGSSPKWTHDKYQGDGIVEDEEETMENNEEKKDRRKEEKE
inactive: saracatinib -0.033 | sotrastaurin 0.039 | alvocidib -0.271 | Tubastatin A 0.184 | [1] -0.275 | defactinib -0.382 | rucaparib 0.017 | [2] -0.057 | encorafenib 0.013 | [3] -0.028

AKAP8 (UniProt O43823)
Chain of UniProt O43823 (O43823 whole entry, looked up): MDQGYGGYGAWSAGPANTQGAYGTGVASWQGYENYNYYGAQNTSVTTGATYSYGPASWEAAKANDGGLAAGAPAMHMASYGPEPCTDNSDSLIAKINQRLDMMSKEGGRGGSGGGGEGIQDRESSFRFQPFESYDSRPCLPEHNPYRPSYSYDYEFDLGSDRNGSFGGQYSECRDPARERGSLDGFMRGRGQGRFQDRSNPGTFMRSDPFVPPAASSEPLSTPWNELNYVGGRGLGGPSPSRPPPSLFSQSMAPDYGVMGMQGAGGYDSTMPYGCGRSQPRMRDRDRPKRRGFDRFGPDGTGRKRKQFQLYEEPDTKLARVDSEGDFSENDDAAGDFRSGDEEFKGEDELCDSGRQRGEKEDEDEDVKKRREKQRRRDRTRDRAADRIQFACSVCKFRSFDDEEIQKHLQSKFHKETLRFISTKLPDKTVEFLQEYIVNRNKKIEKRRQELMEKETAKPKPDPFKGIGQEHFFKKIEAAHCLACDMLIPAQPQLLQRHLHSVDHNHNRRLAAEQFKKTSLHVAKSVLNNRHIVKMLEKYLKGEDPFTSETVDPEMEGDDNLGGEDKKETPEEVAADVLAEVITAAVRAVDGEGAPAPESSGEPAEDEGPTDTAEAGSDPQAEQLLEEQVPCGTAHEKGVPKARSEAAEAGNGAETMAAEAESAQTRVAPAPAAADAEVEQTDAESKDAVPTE
inactive: saracatinib 0.012 | sotrastaurin -0.021 | alvocidib 0.112 | Tubastatin A 0.002 | [1] -0.073 | defactinib 0.01 | rucaparib 0.017 | [2] -0.126 | encorafenib 0.037 | [3] 0.008

ATOX1 (UniProt O00244)
Chain of UniProt O00244 (O00244 whole entry, looked up): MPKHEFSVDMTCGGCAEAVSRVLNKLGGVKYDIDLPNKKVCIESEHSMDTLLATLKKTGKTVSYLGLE
inactive: saracatinib -0.042 | sotrastaurin -0.054 | alvocidib -0.106 | Tubastatin A 0.062 | [1] 0.001 | defactinib -0.117 | rucaparib -0.09 | [2] -0.046 | encorafenib 0.047 | [3] -0.105
